Where “and” joins values, the source holds several entries; their conditions need not be identical. Identical values can stand only once. Results filed as inconclusive are left out. Calls of active or inactive are those of the source. Unless noted, calls come from the whole dose curve; as a rule, active = well fitted curve in the direction sought with a large enough effect in the repeat runs; inconclusive = weak or mixed curves; inactive = no such curve, though single readings can be large; an effect the other way counts as inactive or inconclusive.
biological target: Nuclear receptor ROR-gamma (Homo sapiens) (UniProt P51449); experiment: qHTS assay for small molecule antagonists of the retinoid-related orphan receptor gamma (ROR-gamma) signaling pathway (AID 651802; active = well fitted curve in the direction sought with a large enough effect; an effect the other way counts as inactive or inconclusive;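 note: CHO cells with doxycycline-induced ROR-gamma expression; luciferase reporter luminescence driven by ROR response element; % is set by controls: 0 for no effect and ±100 for the full control effect; nearly all actives have a fitted effect of over 60% in size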); conditions: ROR-gamma antagonist cell reporter assay; series mostly up to 92.2 µM
Sequence (P51449 whole entry, looked up): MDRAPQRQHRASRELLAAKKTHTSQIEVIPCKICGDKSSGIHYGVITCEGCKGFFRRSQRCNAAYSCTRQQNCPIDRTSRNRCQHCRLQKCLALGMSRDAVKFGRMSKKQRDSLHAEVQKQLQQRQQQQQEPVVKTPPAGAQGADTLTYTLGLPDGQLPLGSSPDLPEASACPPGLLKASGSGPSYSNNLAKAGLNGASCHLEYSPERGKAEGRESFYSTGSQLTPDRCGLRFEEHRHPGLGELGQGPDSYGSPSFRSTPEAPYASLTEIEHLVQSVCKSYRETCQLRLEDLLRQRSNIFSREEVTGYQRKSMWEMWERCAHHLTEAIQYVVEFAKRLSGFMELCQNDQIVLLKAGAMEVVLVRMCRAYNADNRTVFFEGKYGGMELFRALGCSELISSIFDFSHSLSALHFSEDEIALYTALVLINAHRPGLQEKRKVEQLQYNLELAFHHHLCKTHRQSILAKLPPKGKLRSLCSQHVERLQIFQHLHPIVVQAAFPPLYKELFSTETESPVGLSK
Outline: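 Luminescence (One-Glo, 30 min RT) measured 16 h after compound addition and doxycycline induction at 37C. Reporter: RORE-luciferase under TET-inducible ROR-gamma in CHO cells.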

Row | SMILES | outcome
1 | CN(C)Cc1ccccc1 | inactive
2 | O=C(O)CC(O)(CC(=O)O)C(=O)O | inactive
3 | C=Cc1ccccc1 | inactive
4 | COC(C)=O | inactive

test system: not listed separately; experiment: qHTS assay for small molecule agonists of the antioxidant response element (ARE) signaling pathway measured by Nrf2-dependant transcriptional activity (AID 720636); conditions: ARE-luc HepG2, Nrf2 luciferase reporter, 16 h; series mostly up to 92.4 µM;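 note: HepG2 cells with an ARE-driven luciferase reporter; % of control where 0% means no effect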
Outline: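 In HepG2 cells engineered with an Nrf2-responsive luciferase gene, ARE induction was quantified as luminescence after 16 hr compound treatment at 37 C.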

Row | SMILES | outcome
5 | CN(C)Cc1ccccc1 | inactive
6 | C=Cc1ccccc1 | inactive
7 | CC(=O)S[C@@H]1CC2=CC(=O)CC[C@]2(C)[C@H]2CC[C@@]3(C)[C@@H](CC[C@@]34CCC(=O)O4)[C@H]12 | inactive
8 | O=S(=O)(c1ccccc1)N(CC(F)(F)F)c1ccc(C(O)(C(F)(F)F)C(F)(F)F)cc1 | inactive
9 | CCCCCCCC/C=C\CCCCCCCC(=O)OC[C@@H](O)[C@H]1OC[C@H](O)[C@H]1O | inactive
10 | COC(C)=O | inactive
11 | CCCCCCCCCC(=O)O | inactive

test system: not listed separately; experiment: qHTS assay for small molecule antagonists of the retinoid-related orphan receptor gamma (ROR-gamma) signaling pathway - cell viability counter screen (AID 720652); conditions: RORgamma reporter cell line viability counter screen; series mostly up to 92.2 µM;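 note: CHO reporter cells with doxycycline-induced ROR-gamma expression; compound exposure lasted 16 hr before ATP read; % is set by controls: 0 for no effect and ±100 for the full control effect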
Outline: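 Cytotoxicity counter screen: intracellular ATP (CellTiter-Glo luminescence) measured in the doxycycline-induced CHO RORE-luciferase reporter line after 16 hr compound exposure at 37 C, 5% CO2.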

Row | SMILES | outcome
12 | CN(C)Cc1ccccc1 | inactive
13 | O=C(O)CC(O)(CC(=O)O)C(=O)O | inactive
14 | C=Cc1ccccc1 | inactive
15 | COC(C)=O | inactive
16 | CCCCCCCCCC(=O)O | inactive

test system: not listed separately; experiment: qHTS assay for small molecule agonists of the antioxidant response element (ARE) signaling pathway measured by Nrf2-dependant transcriptional activity - cell viability counter screen (AID 720653); conditions: ARE-bla HepG2 viability, CellTiter-Glo ATP luminescence, 16 h; stronger effect = lower value; note: % is set by controls: 0 for no effect and ±100 for the full control effect
Outline: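 ARE-bla HepG2 cells (2,000/well) rested 5 hrs at 37C/5% CO2, then exposed to compounds in DMSO for 16 hrs. Viability was read in the same wells as intracellular ATP by luminescence, 30 min at room temperature after reagent addition.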

Row | SMILES | max response
17 | CN(C)Cc1ccccc1 | -3.95% (inactive)
18 | O=C(O)CC(O)(CC(=O)O)C(=O)O | 1.31% (inactive) and -9.81% (inactive) and -4.69% (inactive)
19 | C=Cc1ccccc1 | 5.41% (inactive) and 3.34% (inactive)
20 | CC(=O)S[C@@H]1CC2=CC(=O)CC[C@]2(C)[C@H]2CC[C@@]3(C)[C@@H](CC[C@@]34CCC(=O)O4)[C@H]12 | -12% (inactive)
21 | O=S(=O)(c1ccccc1)N(CC(F)(F)F)c1ccc(C(O)(C(F)(F)F)C(F)(F)F)cc1 | -21.3% (inactive)
22 | CCCCCCCC/C=C\CCCCCCCC(=O)OC[C@@H](O)[C@H]1OC[C@H](O)[C@H]1O | 4.25% (inactive)
23 | COC(C)=O | 11.2% (inactive)
24 | CCCCCCCCCC(=O)O | -4.59% (inactive) and -4.9% (inactive)
